# Screening results (PubChem)
# This is a sample that favours compounds with a hit; in the whole collection about 5.2% have one here.
# APOBEC3G inh: APOBEC3G (human) deaminase inhibition | Q9HC16 | recombinant A3G, ssDNA deamination FAM/TAMRA fluorescence | inhibition, % at 20 µM | actives 0.28% (n = 330,000) | AID 493012;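 active = inhibition of at least 40% at 20 µM, with no more than 30% in the related APOBEC3A deaminase screen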;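 also: plate controls were DMSO wells with A3G for no effect and wells lacking A3G enzyme for full effect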
# Target sequence (Q9HC16 whole entry, looked up): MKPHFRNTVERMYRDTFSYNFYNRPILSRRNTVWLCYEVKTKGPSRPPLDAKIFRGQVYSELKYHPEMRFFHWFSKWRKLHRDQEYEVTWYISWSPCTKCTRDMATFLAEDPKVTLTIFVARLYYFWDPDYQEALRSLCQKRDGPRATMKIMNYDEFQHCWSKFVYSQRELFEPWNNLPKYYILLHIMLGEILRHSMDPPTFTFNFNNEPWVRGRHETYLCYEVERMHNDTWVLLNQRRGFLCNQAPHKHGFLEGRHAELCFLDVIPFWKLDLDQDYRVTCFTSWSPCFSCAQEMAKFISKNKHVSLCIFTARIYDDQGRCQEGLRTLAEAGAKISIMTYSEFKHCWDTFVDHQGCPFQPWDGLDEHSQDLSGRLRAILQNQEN
# CendR NRP1 mod: NRP-1/CendR interaction modulation; actives 0.85% (n = 360,000); O14786; FAM-RPARPAR peptide binding to NRP-1, fluorescence polarization; inhibition, % at 25 µM; AID 602438;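 active = inhibition or corrected inhibition above about 18%, plus a signal ratio from 0.5 to 1.5, limit read from the data, passing the limit was not always enough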
# CR mimetic SO: yeast age-related superoxide inhibition as caloric restriction mimetic. superoxide response (% of plate mean), % at 10 µM. actives 0.18% (n = 330,000). AID 2690. S. cerevisiae aged cells, superoxide DHE fluorescence; stronger effect = lower value;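 active = superoxide response under a set limit, about three screen SD below normal, cut at about 65% in these data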;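 also: yeast aged for seven days with compound at 30 °C before DHE staining; 100% = average MFI of all compound-treated wells on the plate with controls excluded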
# A3A deaminase: human APOBEC3A DNA deaminase inhibition. P31941. recombinant A3A, FAM/TAMRA ssDNA deamination fluorescence. inhibition, % at 20 µM. actives 0.41% (n = 330,000). AID 493011;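 active = at least 40% inhibition at 20 µM here, with at most 30% in a related deaminase screen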;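 also: plate controls were A3A with DMSO for no effect and wells lacking A3A enzyme for full effect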
# PfM18AAP inh: blocks P. falciparum M18 aspartyl aminopeptidase. recombinant PfM18AAP, H-Glu-NHMec fluorogenic cleavage. inhibition, % at 7.35 µM. actives 1.2% (n = 290,000). AID 1822;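 active = inhibition above the campaign mean inhibition over all tested compounds plus 3 SD, cut at about 28% in these data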;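 also: 0% = plate median of test compound wells and 100% = 2 mM ZnCl2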
# ALR H2O2 inh: blocks human ALR sulfhydryl oxidase activity; actives 3.8% (n = 290,000); P55789; purified ALR, DTT oxidation, H2O2 HRP-luminol luminescence; AID 485317; inhibition, % (concentration not given with the values);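 active = mean replicate inhibition above about 79%, with every replicate also reaching it, limit read from the data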
# Target sequence (P55789 whole entry, looked up): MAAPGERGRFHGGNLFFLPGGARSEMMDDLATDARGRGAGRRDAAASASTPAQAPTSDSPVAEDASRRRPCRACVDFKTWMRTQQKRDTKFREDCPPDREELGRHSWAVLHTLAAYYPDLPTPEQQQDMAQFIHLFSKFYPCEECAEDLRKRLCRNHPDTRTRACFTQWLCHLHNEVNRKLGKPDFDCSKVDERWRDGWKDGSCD
# * marks the source's active call; other numbers are inactive results; . = not tested or not shown.
SMILES,APOBEC3G inh,CendR NRP1 mod,CR mimetic SO,A3A deaminase,PfM18AAP inh,ALR H2O2 inh
C/C(CC(=O)Nc1ccc(F)cc1)=N\NC(=O)Cc1csc(N)n1,-1,-2,64*,-2,6,6
COCCCn1c(SCC(=O)NC2CCCCC2)nnc1-c1ccncc1,-5,-16,108,1,3,-12
CCOC(=S)SCc1cn2ccc(C)cc2n1,-1,9,98,-2,5,99*
O=[N+]([O-])c1ccc(N2CCOCC2)cc1SCc1ccco1,-8,1,94,-4,31*,-5
c1ccc(CNc2ccc(N3CCOCC3)cc2)cc1,-4,-3,72,-6,.,99*
CC(=O)Nc1ccc(S(=O)(=O)NCCC(=O)NCCCc2ccccc2)cc1,-5,22*,90,1,.,-6
Cc1ccc2sc(=O)[nH]c2c1,-5,-6,101,-1,-9,4
Cn1cnnc1SCC(=O)Nc1ccc(Oc2ccccc2)cc1,26,6,103,1,-7,1
CCn1cc(CN(C)C(=O)/C=C/c2ccc([N+](=O)[O-])cc2)c(C)n1,0,0,100,0,0,-2
CN(C)CCn1c2c(c(SCC(=O)Nc3cccc(C(F)(F)F)c3)nc1=O)CCCC2,-2,13,94,-1,.,98*
CC(=O)c1cc(CN2C(=O)c3ccccc3C2=O)cs1,-7,11,99,-3,-5,2
CC(C)(C)c1ccc(C(=O)NNC(=S)NCc2ccco2)cc1,-5,-15,111,-5,-2,0
CC1(C)CC(=O)C2=C(C1)OC(N)=C(C#N)[C@@H]2c1ccccc1[N+](=O)[O-],-9,48,106,-3,29*,-9
COCCN(CCOC)S(=O)(=O)c1ccc(C(=O)NC2CCN(Cc3ccccc3)CC2)cc1,-4,24,86,-1,2,-13
Cc1ccccc1OCC(=O)NNC(=S)NC(=O)c1ccco1,15,-14,160,2,10,98*
Cn1nnc(C(O)CNCc2cccs2)n1 (stereo not drawn),0,-2,102,1,8,-3
Cc1cc(C)c(C)c(S(=O)(=O)N2C(=S)NC(=O)C2C(C)C)c1C (stereo not drawn),17,-6,100,1,5,96*
COc1c2c(c3c(c1OC)c(=O)c1ccccc1n3C)OCO2,.,26*,.,.,.,.
COC(=O)c1ccc2c(=O)n(Cc3ccco3)c(SCC(=O)Nc3ccc(C)c(Cl)c3)nc2c1,-8,-9,106,-4,9,100*
CC1(C(=O)Nc2cccc(C(F)(F)F)c2)Cc2c(-c3ccc4c(c3)OCO4)ccnc2O1 (stereo not drawn),.,9,.,.,.,.
COc1ccc(N2CSC3=C(C#N)C(c4cc(OC)ccc4OC)CC(=O)N3C2)c(OC)c1 (stereo not drawn),32,-70,98,1,18,2
CC(C)c1ccc(NC(=O)C2Cc3c(-c4ccco4)ccnc3O2)cc1 (stereo not drawn),.,14,.,.,.,.
Cc1ccc(O)c(Nc2ncnc3ccccc23)c1,-7,9,103,-7,-9,30
CCn1c(-c2cc3ccccc3cc2O)n[nH]c1=S,21,3,81,-2,-3,99*
Cc1ccc(CCNC(=O)CC2Oc3ccc(C)cc3NC2=O)cc1 (stereo not drawn),0,0,103,-2,5,18
SMILES,APOBEC3G inh,CendR NRP1 mod,CR mimetic SO,A3A deaminase,PfM18AAP inh,ALR H2O2 inh
Cc1ccc(C(=O)Nc2ccc3c(c2)nc2n3CCSC2)cc1,-1,-12,113,-2,2,98*
CCOC(=O)C1CCN(Cc2cnc(Oc3ccc(N)cc3)s2)CC1,0,1,97,1,-3,98*
Cc1ccccc1N1C(=O)c2ccccc2NC1c1ccncc1 (stereo not drawn),-4,28*,107,-3,-4,-7
CC(C)(C)CNc1cc(N2CCOCC2)ccc1[N+](=O)[O-],-1,1,110,-1,9,1
N#CCC(=O)Nc1ccc(C(=O)OCC(=O)c2ccc3c(c2)OCO3)cc1,1,-5,100,-4,.,99*
COc1ccc(-c2nc(CN3CCC(C(=O)NC4CCN(Cc5ccccc5)CC4)CC3)c(C)o2)cc1OC,-4,17,120,-2,-20,43
CCCCOc1ccc(-c2ncc([N+](=O)[O-])cn2)cc1,-7,-6,84,2,2,-13
Cc1nc(N)sc1N=Nc1ccc(Br)cc1,-2,4,122,1,3,99*
Cc1ccc2nc(-c3cccc(S(=O)(=O)N(C)C)c3)cn2c1,-1,20,93,-3,2,99*
CC(C)n1ncc2c(C(=O)N3CCN(c4ccc(F)cc4)CC3)cc(-c3ccccc3)nc21,-11,8,101,-6,.,-2
Cc1ccc(NC(=O)c2ccc(CSc3nnc(-c4ccncc4)n3C)cc2)c(C)c1,-5,3,105,-3,6,-9
O=C(CSc1ccc(-c2ccccn2)nn1)N1CCc2ccccc21,-12,-3,100,4,-1,-27
CCN1CCN(c2ccc(NC(=O)c3ccc(OC)c(S(=O)(=O)N4CCCC4)c3)cc2)CC1,7,13,111,15,.,-1
O=C(O)CCC(=O)NNc1nc(-c2ccccc2)c2cc(Cl)ccc2n1,-10,11,105,-4,30*,61
CCC1(c2ccc(F)cc2)NC(=O)N(CC(=O)N2CCN(C(=O)c3cccs3)CC2)C1=O (stereo not drawn),-9,-14,.,1,.,.
CC(=O)Nc1cccc(NC(=O)CSc2nnnn2Cc2ccccc2)c1,0,7,118,-1,3,99*
CS(=O)(=O)N1CCN(c2ccc([N+](=O)[O-])c(N3CCOCC3)c2)CC1,-4,28*,93,-5,1,-2
CC1CCN(Cc2ccc(NC(=O)CC3Oc4ccccc4NC3=O)cc2)CC1 (stereo not drawn),-1,-4,97,-1,9,92*
CCOC(=O)C1CCN(Cc2ccc(OC)c(OCc3ccccc3)c2)CC1,-3,4,94,-8,0,-3
